High-throughput results as filed in PubChem BioAssay.
The list is not random: actives were taken first. Their share in the collection is about 3%.
pPAFAH inh = pPAFAH (human) enzyme inhibition. Q13093. recombinant pPAFAH, FP-rhodamine probe fluorescence polarization. inhibition, % at 3.39 µM. 1.5% of 330,000 active. AID 463082;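 active = inhibition above the mean inhibition across the screen plus 3 SD, cut at about 25% in these data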;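 note: inhibitors block binding of the rhodamine activity-based probe so polarization drops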
PAFAH1B3 inh = blocks human PAF acetylhydrolase 1B catalytic subunit 3. 0.28% of 340,000 active. inhibition, % at 3.39 µM. recombinant PAFAH1B3, FP-rhodamine probe, fluorescence polarization. Q15102;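 active = inhibition above the screen-wide average of all tested compounds plus 3 SD, cut at about 25% in these data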
Target sequence (Q15102 whole entry, looked up): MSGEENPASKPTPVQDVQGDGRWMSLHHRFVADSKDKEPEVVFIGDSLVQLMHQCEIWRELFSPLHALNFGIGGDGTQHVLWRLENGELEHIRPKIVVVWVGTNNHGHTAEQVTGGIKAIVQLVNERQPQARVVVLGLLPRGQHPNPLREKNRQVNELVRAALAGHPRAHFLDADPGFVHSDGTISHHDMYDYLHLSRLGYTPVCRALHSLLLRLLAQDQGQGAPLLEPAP
PAFAH2 inh = PAFAH2 (human) inhibition | recombinant PAFAH2, FP-rhodamine activity probe, fluorescence polarization | inhibition, % at 3.39 µM | 0.99% of 340,000 active;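 active = inhibition above the mean over all tested compounds plus 3 SD, cut at about 30% in these data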;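 note: inhibitors block probe labeling of enzyme so polarization drops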
PP5 inh = blocks human protein phosphatase 5 activity. P53041. purified PP5c, OMFP substrate fluorescence. inhibition, % at 6.7 µM. 0.18% of 320,000 active. AID 1987;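 active = inhibition above the campaign's mean inhibition across all tested compounds plus 3 SD, cut at about 9.5% in these data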
PAFAH1B2 FP inh = inhibitors of human PAFAH1B2 | recombinant PAFAH1B2, FP-rhodamine activity probe, fluorescence polarization | inhibition, % at 3.39 µM | 1.2% of 340,000 active | AID 492953;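 active = inhibition above the mean of all tested compounds plus 3 SD, cut at about 24% in these data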
Target sequence (P68402 whole entry, looked up): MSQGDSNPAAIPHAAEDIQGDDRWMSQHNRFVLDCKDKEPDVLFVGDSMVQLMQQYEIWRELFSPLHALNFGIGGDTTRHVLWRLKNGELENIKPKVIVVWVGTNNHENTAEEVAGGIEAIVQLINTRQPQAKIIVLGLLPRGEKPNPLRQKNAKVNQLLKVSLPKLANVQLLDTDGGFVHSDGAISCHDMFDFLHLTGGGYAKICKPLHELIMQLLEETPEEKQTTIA
CTSL1 counter = counter-screen for PFM18AAP inhibitors: inhibitors of F. hepatica cathepsin L1 | recombinant F. hepatica cathepsin L1, Z-Leu-Arg-MCA fluorescence | inhibition, % at 5.96 µM | 0.49% of 300,000 active;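 active = inhibition above the mean of all tested compounds plus 3 SD, set per screening campaign, cut at about 17% in these data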
PP5 inh confirm = confirmation of human PP5 phosphatase inhibitors | Purified PP5, fluorogenic phosphatase substrate, fluorescence | 22% of 460 active | shares compounds with PP5 inh | inhibition, % at 6.7 µM; in the data active = inhibition above about 9.5%
PP1 inh counter = inhibits human PP1 phosphatase in PP5 counter-screen; 4% of 460 active; shares compounds with PP5 inh; AID 2355; inhibition, % at 6.7 µM; PP1 enzyme, fluorescent phosphatase substrate; in the data active = inhibition above about 16%
Each line names hits and unclear results; the compound was inactive in the other large screens (follow-up assays come after a bar, where shown).

Oc1ccc(Cl)cc1CNCc1cccc2ccccc12	none
N#CCCN1CCN(S(=O)(=O)c2ccc(S(=O)(=O)N3CCCCCC3)cc2)CC1	none
NS(=O)(=O)c1ccc(Nc2nc3ccccc3nc2NS(=O)(=O)c2cccc([N+](=O)[O-])c2)cc1	pPAFAH inh 31, PP5 inh 11 | PP5 inh confirm inactive | PP1 inh counter inactive
Cc1ccc(C(=O)OCC(=O)NC(C)C2CC3CCC2C3)cc1N (configuration not stated)	pPAFAH inh 30.4, PAFAH2 inh 83.8 (no result: PP5 inh, CTSL1 counter)
CC(C)=CCc1c(-c2ccc(O)cc2O)oc2c3c(cc(O)c2c1=O)OC(C)(C)C=C3	none (no result: PAFAH1B3 inh, PAFAH2 inh, PAFAH1B2 FP inh)
O=C1COc2ccc(C(=O)COC(=O)c3ccc([N+](=O)[O-])cc3Cl)cc2N1	none (no result: pPAFAH inh, PP5 inh, CTSL1 counter)
CCc1cccc(NC(=O)C2CCCN2S(=O)(=O)c2ccc3c(c2)CC(C)N3C(C)=O)c1 (configuration not stated)	none
CCOC(=O)c1nn(-c2ccc(C)cc2)c(=O)c2c(N)scc12	PP5 inh 10.0, CTSL1 counter 17 | PP5 inh confirm 23 | PP1 inh counter inactive
Cc1cccc(C2=NN(c3ccccc3)[C@@H](C(=O)N3CCOC3=O)[C@@H]2c2ccccc2)c1	none (no result: PP5 inh, CTSL1 counter)
COC(=O)CCC(=O)OC1(C)C(=O)C=C2C=C(C3CC3)N(C3CC3)C=C2C1=O (configuration not stated)	PP5 inh 15 | PP5 inh confirm 43 | PP1 inh counter 18
O=C(OCC(=O)N1CCc2ccccc2C1)c1ccc(Cl)c([N+](=O)[O-])c1	none (no result: CTSL1 counter)
Oc1ccccc1/C=N/Nc1cc(N2CCCC2)nc(N2CCCC2)n1	PP5 inh 14 | PP5 inh confirm 44 | PP1 inh counter inactive
Cc1ccccc1-c1nc2sc3c(c2c(=O)n1N)CCCC3	none
Cc1ccc(SCc2ccc(C(=O)Nc3cc([N+](=O)[O-])ccc3C)cc2)cc1	PAFAH1B2 FP inh 29
Cc1ccc(S(=O)(=O)N(C)C)cc1NC(=O)COC(=O)C1=COCCO1	none (no result: CTSL1 counter)
CC1CC(C)CN(C(=O)c2ccc3c(=O)n(Cc4ccc5c(c4)OCO5)c(=S)[nH]c3c2)C1 (configuration not stated)	PP5 inh 11 | PP5 inh confirm inactive | PP1 inh counter inactive
CC1CCN(C(=O)COC(=O)Cc2ccc(Br)cc2)CC1	pPAFAH inh 29
CC(C)N(Cc1ccccc1)C(=O)CN1C(=O)NC2(CCCc3ccccc32)C1=O (configuration not stated)	none
O=C(O)c1ccc(CNC(=O)C23CC4CC(CC(C4)C2)C3)cc1	PAFAH1B2 FP inh 29.0
O=C1CSC(c2ccc([N+](=O)[O-])cc2)N1CCN1CCCCC1 (configuration not stated)	none
CC(C)(C)C1CCc2c(sc(NC(=O)C3CC=CCC3C(=O)O)c2C#N)C1 (configuration not stated)	pPAFAH inh 31, PAFAH1B2 FP inh 59
N#CC1=C(S)N(c2ccccc2)C(c2ccc(-c3ccc(Cl)c(Cl)c3)o2)NC1=O (configuration not stated)	pPAFAH inh 34
CCCN(CC1CC1)c1nc(N)c2c(N)nc(OC)cc2c1C#N	PP5 inh 12 | PP5 inh confirm 39 | PP1 inh counter inactive
COc1cccc(NC(=O)C2C3C=CC(O3)C2C(=O)O)c1 (configuration not stated)	PP5 inh 24 | PP5 inh confirm inactive | PP1 inh counter 18
Cc1ccc(N(CC(=O)Nc2cccc(Cl)c2C)S(C)(=O)=O)cc1	none
O=C(NCc1ccc(F)cc1)C1CCCN(S(=O)(=O)c2ccc(Br)s2)C1 (configuration not stated)	none
COCc1cc(C)nc(NC2CC(C)(C)NC(C)(C)C2)c1C#N	none
Cc1ccc(S(=O)(=O)N(CC(=O)N2CCN(c3ccc(F)cc3)CC2)C2CCCCC2)cc1	PP5 inh 10 | PP5 inh confirm inactive | PP1 inh counter inactive
CC1=NN(c2ccccc2)C(=O)/C1=C/C=C/C=C/N(C)C	PP5 inh 10 | PP5 inh confirm 14 | PP1 inh counter inactive
CC(C)OC(=O)c1cc(NC(=O)C2C3C=CC(O3)C2C(=O)O)cc(C(=O)OC(C)C)c1 (configuration not stated)	PP5 inh 31 | PP5 inh confirm inactive | PP1 inh counter inactive
COc1ccc(C(=O)CC(=O)C(=O)Nc2cc(C)ccc2C)cc1	none
O=C(NCCC(=O)N1CCC2(CC1)NCCc1[nH]cnc12)c1cccc(Br)c1	none
COCCNC(=O)CN1C(=O)NC(c2ccccc2)(c2ccccc2)C1=O	none
O=S1(=O)Nc2c(ccc3cccnc23)-c2ccccc21	pPAFAH inh 27
O=C(NC1(O)C(=O)c2ccccc2C1=O)c1ccc(C(F)(F)F)cc1	PP5 inh 18, CTSL1 counter 57 (no result: PAFAH1B3 inh, PAFAH2 inh, PAFAH1B2 FP inh) | PP5 inh confirm 38 | PP1 inh counter inactive
Cc1c(N=c2c(=O)c3ccccc3c2=O)c(=O)n(-c2ccccc2)n1C	PP5 inh 13, CTSL1 counter 56 (no result: PAFAH1B3 inh, PAFAH2 inh, PAFAH1B2 FP inh) | PP5 inh confirm 35 | PP1 inh counter inactive
COCCN(CC(=O)Nc1cccc(C)c1C)C(=O)c1cc(-c2ccncc2)nc2ccccc12	none (no result: CTSL1 counter)
Cc1cc(C(=O)CCl)c(C)n1CCc1ccc(Cl)cc1	CTSL1 counter 21.2
C=CCN1C=C2C(=O)C(C)(OC(=O)CCC(=O)OC)C(=O)C(Br)=C2C=C1c1ccc(OC)cc1 (configuration not stated)	PP5 inh 12 | PP5 inh confirm 38 | PP1 inh counter 18
Cc1cc(C(=O)N(C2CCCCC2)C2CCCCC2)no1	PP5 inh 9.7 | PP5 inh confirm inactive | PP1 inh counter inactive
Cc1cc(/C=c2\sc3nc4ccccc4n3c2=O)c(C)n1-c1ccc(C(=O)O)cc1	none (no result: pPAFAH inh, PP5 inh, CTSL1 counter)
C=CCN(c1ccccc1OC)S(=O)(=O)c1cccc(C(=O)NCC(c2ccc(OC)cc2)N2CCCC2)c1 (configuration not stated)	none (no result: pPAFAH inh, PP5 inh, CTSL1 counter)
CCCCCCCC(=O)OCC(=O)[C@@]1(O)CC[C@H]2[C@@H]3CCC4=CC(=O)CC[C@]4(C)[C@H]3[C@@H](O)C[C@@]21C	PP5 inh 11 | PP5 inh confirm inactive | PP1 inh counter inactive
